Assay results from the supplement of paper PMC6555819.

Experiments:
Test in all cases: PBM binding z-score (relative to random genomic background probes); higher = stronger binding; sequences stand for … in GC…GCGATTGACAGCGTAGAATGAAGG
[1] = system: FXR:RXRa (NR concentration 270 nM, RXRa partner concentration 90 nM)
In short: (§1)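 The probes on custom Agilent 4×180K protein-binding microarrays were double-stranded, with 34-nt variable regions bearing direct-repeat seeds, single-nucleotide variants, half-site ablations and random human genomic background sequences. Incubation lasted 1 h with ligand-free nuclear receptor dimers in PBS pH 7.4, 2% milk, 0.02% Triton X-100, 1 mM DTT, 0.2 mg/mL BSA and 0.4 mg/ml salmon testes DNA. Antibodies against each partner (one per run) detected bound dimers, and fluorescence scans were regression-normalized. Binding z-scores take the random background probes as reference.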

[2] = system: LXRa:RXRa (NR concentration 270 nM, RXRa partner concentration 90 nM)
In short: as §1

[3] = system: LXRa homodimer (NR concentration 270 nM)
In short: as §1

[4] = system: LXRb:RXRa (NR concentration 270 nM, RXRa partner concentration 90 nM)
In short: as §1

[5] = system: LXRb homodimer (NR concentration 270 nM)
In short: as §1

[6] = system: PPARa:RXRa (NR concentration 270 nM, RXRa partner concentration 90 nM)
In short: as §1

[7] = system: PPARg:RXRa (NR concentration 180 nM, RXRa partner concentration 90 nM)
In short: as §1

[8] = system: PPARg:RXRa 270nM:90nM, anti-RXR (NR concentration 270 nM, RXRa partner concentration 90 nM)
In short: as §1

[9] = system: PPARg:RXRa 30nM:10nM, anti-RXR (NR concentration 30 nM, RXRa partner concentration 10 nM)
In short: as §1

[10] = system: PPARg:RXRa 90nM:30nM, anti-RXR (NR concentration 90 nM, RXRa partner concentration 30 nM)
In short: as §1

Sequence	PBM binding z-score [1]	PBM binding z-score [2]	PBM binding z-score [3]	PBM binding z-score [4]	PBM binding z-score [5]	PBM binding z-score [6]	PBM binding z-score [7]	PBM binding z-score [8]	PBM binding z-score [9]	PBM binding z-score [10]
CATACAGGGTCAACTAGGCCAGAGTAGGGACGGC	6.88	4.92	0.472	4.1	0.96	5.82	6.43	5.91	2.49	4.66
AATACAGGGTCATCGGAGGCCAGAGTACGCACAG	7.32	6.52	2.37	4.98	1.28	6.1	6.72	6.12	2.64	4.8
CCTACTAGGCCAAAAAGGTCATTGATGCCGATAA	3.79	4.67	3.6	4.54	0.985	4.84	3.56	4.24	1.54	3.67
AGAATGAGGTTGAGATCAGGGAAACAGAATACAT	0.277	0.207	-0.104	0.224	-0.585	0.66	0.524	0.227	0.329	0.246
CTACCAATGTGAACAAGGTCGTTGATTACTATTC	0.783	1.15	0.608	1.83	0.441	1.51	0.331	0.322	0.12	0.449
AGAACGAGGGCAATGAGTTGATAGCGCGGGTGGC	0.136	0.127	-0.734	-0.343	-0.754	1.25	0.897	0.618	-0.31	0.0829
ATATGTCGGTTACATCCGGGTCATTCAGGCTATG	1.65	2.86	1.27	1.92	0.559	2.79	1.55	1.48	0.573	1.09
